p53 reactivation: qHTS assay for re-activators of p53 using a Luc reporter | H1299 p53-A138V BP100-luciferase reporter, luminescence, 24 h | Potency, µM (highest dose often 92.2 µM), inactives show at the top dose activity change, positive = activation, usual class: activators | 0.063% of 320,000 active | AID 504706, 2011; further: potency means the concentration at half of the fitted maximal effect; % of control where 0% means no effect; nearly all actives have a fitted effect of over 45% in size
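p53-null H1299 cells stably carrying temperature-sensitive p53-A138V and a BP100-luciferase reporter were pinned with compounds (4-point, 1:5 series) and held 24 hrs at 37 deg C. Luminescence was read 10 min after detection reagent.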
Six1-Eya2 inh: qHTS Assay for Inhibitors of the Six1/Eya2 Interaction; Homeobox protein SIX1 (Homo sapiens) + Protein phosphatase EYA2 (Homo sapiens), …; AlphaScreen GST-Six1/His-Eya2 binding, biochemical; hits give low values; activity change, % (no concentration beside the values); 0.56% of 360,000 active; AID 651725, 2012; in the data active means activity change below about -65%; inconclusive means mostly about -30% to -63%; further: on the % scale 0 is the no-effect control and ±100 the full control effect
Target sequence (O00167 whole entry, looked up): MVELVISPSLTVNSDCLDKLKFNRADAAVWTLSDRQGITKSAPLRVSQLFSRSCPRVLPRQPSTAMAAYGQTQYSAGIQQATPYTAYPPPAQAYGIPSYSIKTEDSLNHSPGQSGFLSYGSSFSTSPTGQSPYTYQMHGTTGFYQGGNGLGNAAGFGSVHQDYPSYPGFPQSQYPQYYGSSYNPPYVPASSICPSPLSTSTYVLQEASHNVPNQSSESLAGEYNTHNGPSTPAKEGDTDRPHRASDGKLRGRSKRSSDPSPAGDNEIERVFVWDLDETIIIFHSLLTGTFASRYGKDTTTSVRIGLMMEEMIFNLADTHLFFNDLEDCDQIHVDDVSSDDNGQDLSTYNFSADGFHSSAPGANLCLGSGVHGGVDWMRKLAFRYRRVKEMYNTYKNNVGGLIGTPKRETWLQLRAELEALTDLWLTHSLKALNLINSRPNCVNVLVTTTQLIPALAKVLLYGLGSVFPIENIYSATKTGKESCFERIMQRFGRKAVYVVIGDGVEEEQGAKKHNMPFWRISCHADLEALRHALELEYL
Target sequence (Q15475 whole entry, looked up): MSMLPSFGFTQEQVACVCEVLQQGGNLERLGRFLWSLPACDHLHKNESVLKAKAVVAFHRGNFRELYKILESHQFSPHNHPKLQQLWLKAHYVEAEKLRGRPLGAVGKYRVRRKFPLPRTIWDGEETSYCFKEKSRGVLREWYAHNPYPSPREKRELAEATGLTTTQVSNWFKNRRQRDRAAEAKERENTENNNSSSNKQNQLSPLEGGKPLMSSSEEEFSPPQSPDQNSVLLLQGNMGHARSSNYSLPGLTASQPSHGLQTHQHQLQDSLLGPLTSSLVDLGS
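Six1/Eya2 binding was read as AlphaScreen signal after compounds were pinned into GST-Six1 plus His-tagged Eya2 (5X stock 250/500 nM) in pH 8.0 Tris/NaCl/TCEP buffer, beads added, then incubated 1 h, 37 C, dark.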
RORgamma inh: qHTS for inhibitors of ROR gamma transcriptional activity | Nuclear receptor ROR-gamma (Mus musculus), P51450 | Drosophila S2 Gal4-RORgamma UAS-luciferase reporter, 20 h | Potency, µM (titrated, usually from 53.6 µM), inactives show top-dose activity change, negative = inhibition, usual class: inhibitors | 5.4% of 310,000 active; further: potency means the concentration at half of the fitted maximal effect; on the % scale 0 is the no-effect control and ±100 the full control effect; nearly all actives have a fitted effect of over 60% in size
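Stably transfected Drosophila Schneider cells are the test system, with ROR gamma fused to Gal4 and luciferase under UAS control; luminescence is read after 20 hr of 700 uM copper sulfate induction at ambient temperature.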
CtBP-E1A inh: qHTS Assay for Inhibitors of the CtBP/E1A Interaction; CtBP / adenovirus E1A interaction (AlphaScreen); AlphaScreen GST-E1A/His-CtBP binding, 1536-well; hits give low values; activity change, % (no concentration beside the values); 0.49% of 340,000 active; AID 651724, 2012; in the data active means activity change below about -65%; inconclusive means mostly about -30% to -63%; further: on the % scale 0 is the no-effect control and ±100 the full control effect
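Protein mix (5X: 125 nM each GST-E1A, His-CtBP) was incubated with pinned compound 2 h at 37 deg C in dark, in 50 mM Tris pH 8.0 buffer with 300 mM NaCl. Glutathione donor and nickel acceptor beads followed; AlphaScreen signal read after 1 h.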
Gal4-VP16 FLuc: VP16 counterscreen qHTS for inhibitors of ROR gamma transcriptional activity | AID 2546, 2010 | Drosophila S2 Gal4-VP16 UAS-luciferase, luminescence, 20 h | 3.5% of 310,000 active | Potency, µM (highest dose often 53.6 µM), for the others: at the top dose activity, negative = inhibition, usual class: inhibitors;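 further: Gal4-VP16 expression switched on by copper sulfate through the metallothionein promoter; potency means the concentration at half of the fitted maximal effect; on the % scale 0 is the no-effect control and ±100 the full control effect; nearly all actives have a fitted effect of over 50% in size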
* marks the source's active call; other numbers are inactive results; ? = inconclusive; . = no result shown; [ ] = another dose, or the depositor's remark. The list is not random: actives were taken first. Their share in the collection is about 5.4%. Unless noted, the call rests on the fitted dose curve; in most records, active means well fitted curve in the direction sought with a large enough effect; inconclusive means small, poorly fitted or top-dose-only effect, or another doubt; inactive means no such curve, though single readings can be large; an effect the other way counts as inactive or inconclusive.

SMILES	p53 reactivation	Six1-Eya2 inh	RORgamma inh	CtBP-E1A inh	Gal4-VP16 FLuc
C[C@H](NC(=O)c1[nH]cnc1C(=O)Nc1ccc(CNC(=O)OC(C)(C)C)cc1)C(=O)OC(C)(C)C	10%	-4	8.9µM*	2	?
COc1ccc(Nc2nc(N)nc(CN3CCOCC3)n2)cc1	0%	-4	25%	-2	-3%
CC(CCc1ccccc1)NC(=O)COC(=O)c1cccnc1Cl (stereo not drawn)	5%	-14	.	-3	.
C/C=C/C(=O)[C@@H](C)[C@@H](/C=C/C[Si](C)(C)C)C(C)C	.	.	1%	.	-2%
CCOC(=O)c1ccc(NC(=O)c2nc[nH]c2C(=O)NCC(=O)OC(C)(C)C)cc1	1%	-3	7.1µM*	5	16µM*
CCN1CCN(c2cc(C)c3cc(NC(=S)N4CCN(c5ccccc5F)CC4)ccc3n2)CC1	3%	-2	13µM*	-10	?
C/C(=N\Nc1nc2ccccc2[nH]1)c1cc2ccccc2o1	13%	-6	4.5µM*	-18	3.5µM*
COc1ccc(NC(=S)Nc2nc(CC(=O)Nc3ccccc3OC)cs2)cc1	-7%	-18	1.8µM*	-15	4.5µM*
c1ccc(C(NCCNC(c2ccccc2)c2ccccc2)c2ccccc2)cc1	1%	3	13µM*	4	?
C/C(=N\NC(=O)c1cccnc1)c1ccc(OC2OCCOC2Oc2ccc(/C(C)=N/NC(=O)c3cccnc3)cc2)cc1 (stereo not drawn)	-1%	0	-42%	0	-24%
CCCC(=O)NC(c1ccc(OC)c(OC)c1)c1c(O)ccc2ccccc12 (stereo not drawn)	-1%	-1	31%	-5	0%
Cc1cccc(OCCn2c(-c3ccco3)nc3ccccc32)c1	3%	-12	16µM*	-11	-2%
CCn1c(-c2cccn(Cc3ccccc3)c2=O)n[nH]c1=S	-2%	-3	-32%	-4	8%
O=C(N/N=C(/CC(=O)c1cccs1)C(F)(F)F)c1ccc(O)cc1	4%	-25	18µM*	-19	?
CCCn1nnc(NC(=S)NC(=O)C(C)(C)C)n1	0%	0	3.5µM*	-4	8.9µM*
CNc1ccccc1C(C)(C)c1cc(-c2cccc([N+](=O)[O-])c2)no1	7%	-22	23%	-27	1%
COc1ccc(CC(=O)N/N=C/C=C/c2cccc([N+](=O)[O-])c2)cc1OC	3%	-24	-4%	-9	17%
Cc1ccc(/C=C/C(=O)N2CCc3ccccc3C2)cc1	14%	0	18µM*	4	?
Cn1cc(-c2nnnn2-c2cccc(C(F)(F)F)c2)c(C(F)(F)F)n1	2%	1	10µM*	-3	-4%[0.365 µM]
CCOC(=O)c1sc2nc(CN3CCN(c4cccc(C(F)(F)F)c4)CC3)[nH]c(=O)c2c1C	16%	-10	-19%	0	-2%
O=C(Nc1nc2ccccc2s1)c1ccc(N2CCCCC2)c([N+](=O)[O-])c1	?	?	10µM*	?	?
CC1/C=C/C=C/C=C/C=C/C=C/C=C/C=C/C(OC2OC(C)C(O)C(N)C2O)CC2O[C@@](O)(CC(O)CC(O)C(O)CCC(O)CC(O)CC(=O)OC(C)[C@H](C)C1O)CC(O)C2C(=O)O (stereo partly drawn)	.	.	-9%	.	-1%
Cc1ccc(NC(=O)CSc2nnc3c(n2)[nH]c2ccccc23)cc1	2%	5	11%	3	-2%
O=C(c1ccc(-c2ccccc2)cc1)C1CCCN(C(=O)c2ccncc2)C1 (stereo not drawn)	-3%	-2	-1%	-22	0%
CC(NC(N)=O)C(=O)Nc1ccc(Cl)c(S(=O)(=O)Nc2ccc(Br)cc2)c1 (stereo not drawn)	7%	5	6.3µM*	-2	3.2µM*
SMILES	p53 reactivation	Six1-Eya2 inh	RORgamma inh	CtBP-E1A inh	Gal4-VP16 FLuc
Cc1cc(Br)c(NC(=O)COC(=O)C2CCCCC2)c(Br)c1	-2%	-3	.	10	.
Cc1cccc(N2C(=S)N=C(Nc3c(C)cccc3C)C23CCOC(C)(C)C3)c1 (stereo not drawn)	0%	7	7%	4	-7%
Cc1ccc(C(=O)NNC(=O)c2ccc(S(=O)(=O)N3CCOCC3)cc2)cc1	1%	-14	-21%	-1	24%
Cc1ccccc1C(=O)N[C@H](C(=O)Nc1ccc(Cl)c(Cl)c1)C(C)C	4%	-3	-14%	-14	-20%
CN(Cc1ccc(Cl)s1)C(=O)CCl	-10%	28	10µM*	-9	-76%
Cc1ccc2nc(C)cc(C(=O)N3CCCC(CO)(Cc4ccccc4C)C3)c2c1 (stereo not drawn)	-5%	-6	29%	-2	3%
O=C(Cc1cccs1)NNC(=S)NC(=O)c1ccccc1	12%	0	7.9µM*	4	10µM*
Cc1cc(C(=O)COC(=O)c2ccc[nH]c2=O)c(C)n1-c1ccc(Br)cc1	7%	-1	-27%	-17	0.4µM*
CCn1c(=O)c(C(=O)NCc2ccccc2Cl)c(O)c2ccccc21	.	0	?	10	20µM*
N#Cc1c(NC(=O)c2ccccc2)sc2c1CCC2	22%	6	-15%	-1	1%
CC(=O)OC1CCC2(C)C(=CCC3C2CCC2(C)C3C[C@@H]3O[C@]32C(C)=O)C1 (stereo partly drawn)	.	.	16%	.	-1%
CCc1cccc(CC)c1NC(=S)Nc1ccccc1	3%	4	13µM*	3	?
Cc1c(CCC(=O)N[C@@H](C)C(=O)O)c(=O)oc2cc3occ(-c4ccccc4)c3cc12	0%	?	-13%	-77*	-21%
Cc1ccc(S(=O)(=O)c2ccc(Cl)cc2)cc1S(N)(=O)=O	?	-1	33%	-2	-8%
C=C1CCN(C(Cc2ccccc2)C(=O)NC2CCN(Cc3ccccc3)CC2)S(=O)(=O)c2ccccc21 (stereo not drawn)	.	.	27%	.	3%
N/C(=N\OC(=O)CCC1CCCC1)c1ccccn1	?	14	3%	2	-2%
O=C(NCCNC(=O)c1ccc(-c2ccc(Cl)c(Cl)c2)o1)c1cnccn1	-9%	-11	0%	-10	-3%
Cc1nnsc1S(=O)c1ccc(Cl)c(Cl)c1 (stereo not drawn)	0%	-5	-39%	.	-29%
O=C(NC(=S)N1CCN(c2ccc([N+](=O)[O-])cc2)CC1)c1ccccc1Cl	4%	-5	0.45µM*	-15	1.4µM*
Cc1cnc(C(=O)Nc2nnc(SCc3c(Cl)cccc3Cl)s2)cn1	3%	-20	2µM*	?	5µM*
O=C(CN1C(=O)/C(=C2\SC(=S)N(C3CCS(=O)(=O)C3)C2=O)c2ccccc21)Nc1ccccc1 (stereo not drawn)	2%	-19	0.89µM*	-1	-21%
O=[N+]([O-])c1ccc(Sc2n[nH]c(-c3ccc(Cl)cc3Cl)n2)nc1	15%	?	0.89µM*	-30	7.1µM*
COc1ccc(N2C(=O)C3C(c4ccc(C(=O)O)cc4)NC(Cc4ccccc4)(C(=O)O)C3C2=O)c([N+](=O)[O-])c1 (stereo not drawn)	11%	11	2%	0	-24%
CCOc1ccc(N(C(=O)c2ccccc2Cl)C2=NC(C)(C)CS2)cc1	5%	3	3.2µM*	3	-16%
Cn1c(=O)[nH]c(=O)c2c1nc(SCC(O)CCl)n2Cc1ccccc1 (stereo not drawn)	-10%	7	2%	-3	-5%
